Laboratory results published in PubChem BioAssay AID1159580 (chemical genetic matrix, 2015).
Where “and” joins values, the source holds several entries; their conditions need not be identical. Equal entries are not always repeated. About 2,000 (36%) of roughly 5,500 compounds were called active. Roughly 18% stayed inconclusive and do not appear here. Rule as the data show it: active = normalized growth mostly below about 0.91 (no sharp cut-off); inconclusive = no clear call, values can overlap the other calls; inactive = mostly above about 0.92. The list shows a part of the results.

Assay: chemical genetic growth profiling, strain panel (AID 1159580);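 also: tested at 20 µM; growth read once vehicle control cultures reached saturation at 30 °C; 1 = growth at the plate median or of vehicle wells; lower values mean less growth of the strain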
Details: S. cerevisiae deletion strains, growth OD

Measured: normalized growth

N[C@@H](Cc1ccc(O)c(O)c1)C(=O)O
inactive: locus YAL013W, strain DEP1, hits give low values 0.999 | locus YAL021C, strain ccr4, hits give low values 1 | locus YAL026C, strain drs2, hits give low values 0.989 | locus YAL030W, strain snc1, hits give low values 1 | locus YBL061C, strain skt5, hits give low values 1.01 | locus YBR009C, strain hhf1, hits give low values 0.982 | locus YBR021W, strain FUR4, hits give low values 1.14 | locus YBR023C, strain chs3, hits give low values 1 | locus YBR171W, strain sec66, hits give low values 0.997 | locus YBR229C, strain ROT2, hits give low values 1.01 | locus YBR231C, strain swc5, hits give low values 1 | locus YBR279W, strain paf1, hits give low values 1 | locus YCL011C, strain gbp2, hits give low values 1 | locus YCL016C, strain dcc1, hits give low values 0.997 | locus YCL029C, strain bik1, hits give low values 0.998 | locus YCL061C, strain MRC1, hits give low values 0.998 | locus YCL069W, strain vba3, hits give low values 1 | locus YCR088W, strain abp1, hits give low values 0.999 | locus YDL005C, strain med2, hits give low values 0.994 | locus YDL035C, strain GPR1, hits give low values 0.976 | locus YDL040C, strain nat1, hits give low values 0.998 | locus YDL074C, strain BRE1, hits give low values 0.969 | locus YDL101C, strain DUN1, hits give low values 0.993 | locus YDL134C, strain PPH21, hits give low values 0.997 | locus YDL185W, strain tfp1, hits give low values 0.955 | locus YDL192W, strain arf1, hits give low values 0.991 | locus YDR001C, strain nth1, hits give low values 1 | locus YDR069C, strain doa4, hits give low values 1 | locus YDR101C, strain arx1, hits give low values 1 | locus YDR137W, strain rgp1, hits give low values 1.01 | locus YDR150W, strain NUM1, hits give low values 0.947 | locus YDR159W, strain sac3, hits give low values 0.995 | locus YDR162C, strain NBP2, hits give low values 0.968 | locus YDR195W, strain ref2 0.962 | locus YDR297W, strain sur2, hits give low values 1.01 | locus YDR318W, strain mcm21, hits give low values 0.987 | locus YDR334W, strain swr1, hits give low values 1 | locus YDR335W, strain msn5, hits give low values 0.997 | locus YDR388W, hits give low values 1.01 | locus YDR392W, strain spt3, hits give low values 0.885 | locus YDR502C, strain sam2, hits give low values 0.999 | locus YEL003W, strain gim4, hits give low values 0.999 | locus YEL037C, strain rad23, hits give low values 1 | locus YEL061C, strain CIN8 (second series), hits give low values 0.999 | locus YEL061C, strain CIN8, hits give low values 0.998 | locus YER015W, strain faa2, hits give low values 1.01 | locus YER016W, strain bim1, hits give low values 0.995 | locus YER110C, hits give low values 0.993 | locus YER111C, strain swi4, hits give low values 0.995 | locus YER155C, strain BEM2 (second series), hits give low values 0.988 | locus YER155C, strain BEM2, hits give low values 1.02 | locus YER167W, strain BCK2, hits give low values 0.989 | locus YFR010W, strain ubp6, hits give low values 0.999 | locus YGL078C, strain dbp3, hits give low values 0.986 | locus YGL086W, strain mad1, hits give low values 0.98 | locus YGL167C, strain pmr1, hits give low values 0.994 | locus YGL173C, strain kem1, hits give low values 1 | locus YGL227W, strain vid30, hits give low values 0.986 | locus YGL240W, strain doc1, hits give low values 0.986 | locus YGL248W, strain PDE1, hits give low values 0.989 | locus YGL253W, strain hxk2, hits give low values 1 | locus YGR078C, strain PAC10, hits give low values 0.932 | locus YGR135W, strain pre9, hits give low values 0.996 | locus YGR229C, strain SMI1, hits give low values 0.928 | locus YGR252W, strain gcn5, hits give low values 1.03 | locus YHR013C, strain ard1, hits give low values 0.943 | locus YHR027C, strain rpn1, hits give low values 1.01 | locus YHR030C, strain SLT2, hits give low values 0.997 and 0.962 | locus YHR079C, strain IRE1 (second series), hits give low values 0.995 | locus YHR079C, strain IRE1, hits give low values 0.951 | locus YHR094C, strain hxt1, hits give low values 0.988 | locus YHR129C, strain ARP1, hits give low values 0.991 | locus YHR142W, strain chs7, hits give low values 1.01 | locus YHR200W, strain rpn10, hits give low values 0.992 | locus YIL066C, strain RNR3, hits give low values 0.928 | locus YIL073C, strain SPO22, hits give low values 0.866 | locus YIL125W, strain kgd1, hits give low values 0.984 | locus YIR030C, strain dcg1, hits give low values 1 | locus YJL092W, strain hpr5, hits give low values 0.991 | locus YJL095W, strain BCK1 (second series), hits give low values 1 | locus YJL095W, strain BCK1, hits give low values 1.01 and 0.968 | locus YJL115W, strain asf1, hits give low values 1 | locus YJL129C, strain trk1, hits give low values 1 | locus YJL134W, strain LCB3, hits give low values 0.99 | locus YJL154C, strain vps35, hits give low values 1 | locus YJL164C, strain tpk1, hits give low values 1 | locus YJL166W, strain qcr8, hits give low values 0.997 | locus YJL168C, strain set2, hits give low values 1.01 | locus YJL187C, strain SWE1 (second series), hits give low values 0.984 | locus YJL187C, strain SWE1, hits give low values 1 | locus YJR043C, strain POL32, hits give low values 0.996 | locus YJR066W, strain TOR1, hits give low values 0.928
